According to PubChem BioAssay:
Values joined by “and” are separate entries in the source; they are usually repeats but may differ in a detail not shown here. Equal entries are not always repeated. A structure can be active in one record and inactive in another. Active and inactive are the calls of the source.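 How the source made its calls, unless noted: active means compounds whose cell count with miR-34 switched on is under 0.7 times the count with it off; inactive means the rest.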

Key:
[1] = viability loss with induced miR-34 in A549 – imaging, A549 dox-inducible miR-34, nuclei and caspase counts, primary screen (AID 1347080); details: A549 miR-34 inducible, Hoechst nuclei count, 48 h; further: test concentration not given here
[2] = MELAS cybrid and Rieske KO viability enhancers – cell-based, MELAS cybrids, Rieske KO mouse fibroblasts, CellTiter-Glo, primary screen (AID 1508586;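 active means mean z-score across replicates of 1.96 or higher in either the MELAS or the Rieske mutant cell line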;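 further: test concentration not given here; z relative to plate mean and SD of compound and empty wells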); details: low glucose
[3] = galactose survival enhancers in mitochondrial complex I cybrids – cell-based, galactose medium, ATP luminescence, primary screen (AID 1645843;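 active means z-score of at least 1.8 in each of two replicates, scored against plate mean and spread of sample wells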;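 further: positive z means more ATP and so rescue of galactose-driven cybrid death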); details: complex I mutant cybrid cells, 72 h, stronger effect = higher value
[4] = stronger effect = lower value, cell number ratio, induced over uninduced
[5] = measured here: relative caspase fold change +Dox/-Dox
[6] = measured here: total cells with miR-34 induction, stronger effect = lower value
[7] = measured here: total cells without miR-34 induction
[8] = MELAS cybrid survival, CellTiter-Glo 48 h, stronger effect = higher value
[9] = Rieske KO mouse fibroblast survival, CellTiter-Glo 72 h

CC(C)C1CCC(C(=O)NC(Cc2ccccc2)C(=O)O)CC1 (stereo unspecified)
fold change [1, 4]: 0.94 (inactive) and 0.917 (inactive)
fold change [1, 5]: 2.3 and 1.08
cell count [1, 6]: 9290 and 9300
cell count [1, 7]: 9880 and 10100
z-score [2, 8]: -0.394 (inactive)
z-score [2, 9]: 0.0104
z-score [3]: 0.805 (inactive)

OCC(O)COc1ccc(Cl)cc1 (stereo unspecified)
fold change [1, 4]: 0.886 (inactive)
fold change [1, 5]: 0.44
cell count [1, 6]: 8700
cell count [1, 7]: 9820
z-score [2, 8]: 0.325 (inactive)
z-score [2, 9]: 0.457
z-score [3]: 0.62 (inactive)

c1ccc(CN2CCC(Nc3ncnc4sccc34)CC2)nc1
fold change [1, 4]: 0.895 (inactive)
fold change [1, 5]: 1.42
cell count [1, 6]: 5240
cell count [1, 7]: 5860
z-score [2, 8]: -0.277 (inactive)
z-score [2, 9]: -0.421
z-score [3]: -0.58 (inactive)

CCOC(=O)C1=C(C)NC(C)=C(C(=O)OCC)C1c1ccccc1C=CC(=O)OC(C)(C)C
fold change [1, 4]: 0.635 (active) and 0.971 (inactive)
fold change [1, 5]: 1.57 and 0.602
cell count [1, 6]: 2050 and 7220
cell count [1, 7]: 3220 and 7430
z-score [2, 8]: -0.107 (inactive)
z-score [2, 9]: -0.188
z-score [3]: -1.44 (inactive)

Cc1cc(-c2cnn(CC(=O)Nc3ccnn3Cc3ccccc3)c2)nc(N)n1
fold change [1, 4]: 0.926 (inactive)
fold change [1, 5]: 0.917
cell count [1, 6]: 8320
cell count [1, 7]: 8980
z-score [2, 8]: -0.562 (inactive)
z-score [2, 9]: 0.0522
z-score [3]: -0.58 (inactive)

O=S(=O)(O)CCCN1CCOCC1
fold change [1, 4]: 0.928 (inactive)
fold change [1, 5]: 0.665
cell count [1, 6]: 8750
cell count [1, 7]: 9420
z-score [2, 8]: 0.595 (inactive)
z-score [2, 9]: -0.353
z-score [3]: 0.105 (inactive)

Cc1nc(NC(=O)NCc2cccc(Cl)c2)nn1C
fold change [1, 4]: 0.889 (inactive)
fold change [1, 5]: 2.08
cell count [1, 6]: 8140
cell count [1, 7]: 9160
z-score [2, 8]: 7.52 (active)
z-score [2, 9]: 0.00105
z-score [3]: -0.605 (inactive)

COc1cc(N=C(N)N=C(N)N)cc(OC)c1
fold change [1, 4]: 0.901 (inactive)
fold change [1, 5]: 0.269
cell count [1, 6]: 8210
cell count [1, 7]: 9120
z-score [2, 8]: 0.825 (inactive)
z-score [2, 9]: -0.341
z-score [3]: 0.61 (inactive)

CC(=O)c1sc(Nc2ccccc2)nc1C
fold change [1, 4]: 0.911 (inactive)
fold change [1, 5]: 0.648
cell count [1, 6]: 8310
cell count [1, 7]: 9120
z-score [2, 8]: 3.09 (active)
z-score [2, 9]: -0.213
z-score [3]: 0.63 (inactive)

CC(C)n1cc(-c2cc(C(=O)N(C)Cc3cccnc3)c3ccc(F)cc3n2)cn1
fold change [1, 4]: 0.916 (inactive)
fold change [1, 5]: 1.28
cell count [1, 6]: 9850
cell count [1, 7]: 10700
z-score [2, 8]: -0.603 (inactive)
z-score [2, 9]: 1.43
z-score [3]: -0.355 (inactive)

CC1(C)CC(=O)c2c(N)ncnc2C1
fold change [1, 4]: 0.894 (inactive)
fold change [1, 5]: 0.392
cell count [1, 6]: 9160
cell count [1, 7]: 10200
z-score [2, 8]: 0.568 (inactive)
z-score [2, 9]: -0.422
z-score [3]: 0.725 (inactive)

O=C(O)Cc1ccc(O)c([N+](=O)[O-])c1
fold change [1, 4]: 0.901 (inactive)
fold change [1, 5]: 0.986
cell count [1, 6]: 8450
cell count [1, 7]: 9380
z-score [2, 8]: 0.677 (inactive)
z-score [2, 9]: 0.189
z-score [3]: 1 (inactive)

O=[N+]([O-])c1ccc2[nH]ncc2c1
fold change [1, 4]: 0.885 (inactive)
fold change [1, 5]: 0.558
cell count [1, 6]: 8690
cell count [1, 7]: 9820
z-score [2, 8]: 0.727 (inactive)
z-score [2, 9]: -0.415
z-score [3]: -0.195 (inactive)

CC(C)C(NC(=O)Cc1c[nH]c2ccccc12)C(=O)O (stereo unspecified)
fold change [1, 4]: 0.857 (inactive)
fold change [1, 5]: 0.806
cell count [1, 6]: 8140
cell count [1, 7]: 9500
z-score [2, 8]: -1.19 (inactive)
z-score [2, 9]: -0.306
z-score [3]: 0.47 (inactive)

CC(C)(N)c1cn(C2CCN(c3nc(N)nc4nc[nH]c34)CC2)nn1
fold change [1, 4]: 0.945 (inactive)
fold change [1, 5]: 0.882
cell count [1, 6]: 9180
cell count [1, 7]: 9720
z-score [2, 8]: 1.11 (inactive)
z-score [2, 9]: -0.203
z-score [3]: -0.545 (inactive)

COc1ccc(CCC(=O)O)cc1OC
fold change [1, 4]: 0.922 (inactive)
fold change [1, 5]: 0.518
cell count [1, 6]: 8510
cell count [1, 7]: 9240
z-score [2, 8]: -0.767 (inactive)
z-score [2, 9]: -0.44
z-score [3]: -0.02 (inactive)

O=C(C=Cc1ccc(O)c(O)c1)NCCc1ccc(O)cc1
fold change [1, 4]: 0.861 (inactive)
fold change [1, 5]: 0.612
cell count [1, 6]: 8240
cell count [1, 7]: 9580
z-score [2, 8]: -0.586 (inactive)
z-score [2, 9]: -0.131
z-score [3]: 0.38 (inactive)

COC(=O)CN1CCN(C(=O)Nc2n[nH]c(-c3ccco3)n2)CC1=O
fold change [1, 4]: 0.915 (inactive)
fold change [1, 5]: 1.4
cell count [1, 6]: 9430
cell count [1, 7]: 10300
z-score [2, 8]: 0.382 (inactive)
z-score [2, 9]: 0.531
z-score [3]: 1.98 (inactive)

COCCn1cncc1CNc1nccc(-c2c(C)nn(C)c2C)n1
fold change [1, 4]: 0.881 (inactive)
fold change [1, 5]: 0.975
cell count [1, 6]: 8090
cell count [1, 7]: 9180
z-score [2, 8]: -0.172 (inactive)
z-score [2, 9]: -0.0475
z-score [3]: -0.325 (inactive)

O=C(O)CNC(=O)c1cccc(O)c1
fold change [1, 4]: 0.865 (inactive)
fold change [1, 5]: 0.603
cell count [1, 6]: 8440
cell count [1, 7]: 9760
z-score [2, 8]: 0.669 (inactive)
z-score [2, 9]: 0.0478
z-score [3]: 0.945 (inactive)

O=C(Nc1ccc(I)cc1)NC1CCCCC1
fold change [1, 4]: 0.864 (inactive)
fold change [1, 5]: 0.498
cell count [1, 6]: 7960
cell count [1, 7]: 9220
z-score [2, 8]: 0.185 (inactive)
z-score [2, 9]: -0.338
z-score [3]: 1.05 (inactive)

CC1OC(OC2C(CO)OC(OC3C(CO)OC(O)C(O)C3O)C(O)C2O)C(O)C(O)C1NC1C=C(CO)C(O)C(O)C1O (stereo unspecified)
fold change [1, 4]: 0.923 (inactive) and 1.03 (inactive)
fold change [1, 5]: 1.2 and 0.703
cell count [1, 6]: 9530 and 7300
cell count [1, 7]: 10300 and 7090
z-score [2, 8]: -0.375 (inactive)
z-score [2, 9]: -0.157
z-score [3]: 0.475 (inactive)

CCc1ccc(CNC(=O)Nc2nc(C)n(C(C)C)n2)nc1
fold change [1, 4]: 0.86 (inactive)
fold change [1, 5]: 1.49
cell count [1, 6]: 7770
cell count [1, 7]: 9030
z-score [2, 8]: 0.0188 (inactive)
z-score [2, 9]: 0.8
z-score [3]: -0.525 (inactive)
